Results filed as inconclusive are left out. The source made the active and inactive calls. Unless noted, calls follow the shape of the dose curve; as a rule, active = well fitted curve in the direction sought with a large enough effect; inconclusive = small, poorly fitted or top-dose-only effect, or another doubt; inactive = no such curve, though single readings can be large; an effect the other way counts as inactive or inconclusive.

The text below walks through data of PubChem BioAssay (NCATS).

The target in assay [1] is Ubiquitin carboxyl-terminal hydrolase 1 (Homo sapiens) (UniProt O94782). The assay can be described thus: Inhibitors of USP1/UAF1: Pilot qHTS (AID 504865).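 Also: rhodamine fluorescence freed from ubiquitin-rhodamine substrate followed over time; top concentration of the series differs between compounds; nearly all actives have a fitted effect of over 35% in size.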 Summed up:
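In 50mM HEPES pH 7.8 containing 0.5mM EDTA, 1mM TCEP, 0.1 mg/ml BSA and 0.01% Tween-20, 1nM USP1/UAF1 is exposed to compound for 15 min, then Ub-Rho (150nM final) is added and fluorescence is read over time.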
For orientation: In qHTS, concentration-response curves come from the screen itself.

The target of assay [2] is Peptidyl-prolyl cis-trans isomerase NIMA-interacting 1 (Homo sapiens) (UniProt Q13526). The assay can be described thus: qHTS Validation Assay to Find Inhibitors of Pin1 (AID 504536; active = well fitted inhibition curve with a large enough effect in the polarisation, with a control signal flat, not every such curve was filed as active; the % refers to the polarisation). Summed up:
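Fluorescence polarization competition: compounds (titration) displace HiFluor-488-labeled Pin1-1b peptide from Pin1 (0.3 uM final) in pH 7.5 HEPES buffer with DTT, 10 min at room temperature; %Activity normalized to no-enzyme wells, curves fitted.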

The target of assay [3] is phosphoglycerate mutase (Leishmania major) (UniProt Q4Q090). The assay can be described thus: qHTS Validation Assay to Find Inhibitors of Phosphoglycerate Mutase (AID 504548). Also: potency is read from the fitted curve at half-maximal effect. As to conditions: Potency: inhibition qHTS. An outline of the steps:
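Lm PGAM at 1.25 nM final with substrate in 100 mM TEA pH 7.6, 5 mM MgCl2, 0.01% Tween-20; 45 min at room temperature. Kinase-GloPlus added, 10 min, end-point luminescence read.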

The nature of assay [4]: Inducers of the Endoplasmic Reticulum Stress Response (ERSR) in human glioma: Validation (AID 504836). An outline of the steps:
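Stably transfected U87-MG glioma cells carrying a GRP78-based luciferase sensor; 16 h compound incubation. Luminescence end-point read 10 min after Bright-Glo addition at room temperature.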

Assay [5] can be described thus: qHTS for Inhibitors of ATXN expression: Validation of Cytotoxic Assay (AID 588349). Summed up: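 HEK293 cells treated with titrated compound for 72 hr at 37 degrees C; viability read as intracellular ATP by CellTiter Glo luminescence.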
A short description of assay [6]: qHTS for Inhibitors of ATXN expression: Validation (AID 588378). Also: nearly all actives have a fitted effect of over 75% in size. Also: potency is read from the fitted curve at half-maximal effect. Summed up: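 Compounds were pinned onto attached HEK293 cells carrying an ATXN2-firefly luciferase construct and incubated 24 hrs at 37 degrees C. Each well then received a fluorescent viability reagent followed by luciferase substrate for end-point luminescence.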
Assay [7] addresses Phosphoglycerate kinase, glycosomal (Trypanosoma brucei brucei) (UniProt P07378). The assay can be described thus: qHTS Validation Assay to Find Inhibitors of Phosphoglycerate Kinase (AID 504547). Summed up: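 PGK activity was coupled to GAPDH (100nM final), which generates the unstable substrate 1,3-bisphosphoglycerate in-well. Reactions ran 60 minutes at room temperature in 100mM TEA pH 7.6, 5mM MgCl2, 0.01% Tween-20, then Kinase-Glo Plus luminescence was read.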

Sequence of Ubiquitin carboxyl-terminal hydrolase 1 (Homo sapiens) (O94782 whole entry, looked up): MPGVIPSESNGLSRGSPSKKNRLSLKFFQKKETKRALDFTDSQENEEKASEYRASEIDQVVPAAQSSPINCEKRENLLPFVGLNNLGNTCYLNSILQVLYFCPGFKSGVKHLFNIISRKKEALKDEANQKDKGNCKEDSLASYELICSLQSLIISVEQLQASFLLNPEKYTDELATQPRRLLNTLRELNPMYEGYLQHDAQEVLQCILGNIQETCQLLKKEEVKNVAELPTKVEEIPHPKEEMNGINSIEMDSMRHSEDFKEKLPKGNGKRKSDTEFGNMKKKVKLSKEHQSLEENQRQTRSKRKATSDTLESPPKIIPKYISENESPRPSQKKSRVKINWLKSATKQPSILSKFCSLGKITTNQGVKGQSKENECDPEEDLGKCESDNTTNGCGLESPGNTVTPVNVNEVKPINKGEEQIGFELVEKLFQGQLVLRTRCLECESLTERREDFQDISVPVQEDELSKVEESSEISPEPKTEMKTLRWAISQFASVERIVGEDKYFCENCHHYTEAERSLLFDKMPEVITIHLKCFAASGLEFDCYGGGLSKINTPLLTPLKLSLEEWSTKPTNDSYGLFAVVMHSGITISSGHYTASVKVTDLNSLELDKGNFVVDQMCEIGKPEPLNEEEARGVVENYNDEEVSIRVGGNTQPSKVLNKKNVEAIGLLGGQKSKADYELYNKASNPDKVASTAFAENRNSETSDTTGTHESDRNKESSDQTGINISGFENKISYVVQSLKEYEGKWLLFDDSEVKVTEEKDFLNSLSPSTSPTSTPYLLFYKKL
Sequence of Peptidyl-prolyl cis-trans isomerase NIMA-interacting 1 (Homo sapiens) (Q13526 whole entry, looked up): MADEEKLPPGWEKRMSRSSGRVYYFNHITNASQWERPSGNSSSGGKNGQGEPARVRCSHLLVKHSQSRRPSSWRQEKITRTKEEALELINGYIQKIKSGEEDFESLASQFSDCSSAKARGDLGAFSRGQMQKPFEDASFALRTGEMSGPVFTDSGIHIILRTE
Sequence of phosphoglycerate mutase (Leishmania major) (Q4Q090 1-553): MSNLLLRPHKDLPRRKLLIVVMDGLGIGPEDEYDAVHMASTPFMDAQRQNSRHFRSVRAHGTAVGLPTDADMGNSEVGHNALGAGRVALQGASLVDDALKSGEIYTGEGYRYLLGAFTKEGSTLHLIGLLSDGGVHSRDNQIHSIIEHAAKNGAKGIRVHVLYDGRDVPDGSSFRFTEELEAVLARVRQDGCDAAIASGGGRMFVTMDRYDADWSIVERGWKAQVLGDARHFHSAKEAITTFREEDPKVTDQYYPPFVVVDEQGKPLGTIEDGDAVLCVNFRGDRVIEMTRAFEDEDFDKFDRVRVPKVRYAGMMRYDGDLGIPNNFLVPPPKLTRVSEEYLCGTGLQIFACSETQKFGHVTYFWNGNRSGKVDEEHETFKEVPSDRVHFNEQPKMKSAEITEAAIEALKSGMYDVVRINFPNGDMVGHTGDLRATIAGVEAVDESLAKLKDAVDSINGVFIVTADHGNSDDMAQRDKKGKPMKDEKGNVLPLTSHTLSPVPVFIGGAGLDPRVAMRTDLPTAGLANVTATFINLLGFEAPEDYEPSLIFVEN
Sequence of Phosphoglycerate kinase, glycosomal (Trypanosoma brucei brucei) (P07378 whole entry, looked up): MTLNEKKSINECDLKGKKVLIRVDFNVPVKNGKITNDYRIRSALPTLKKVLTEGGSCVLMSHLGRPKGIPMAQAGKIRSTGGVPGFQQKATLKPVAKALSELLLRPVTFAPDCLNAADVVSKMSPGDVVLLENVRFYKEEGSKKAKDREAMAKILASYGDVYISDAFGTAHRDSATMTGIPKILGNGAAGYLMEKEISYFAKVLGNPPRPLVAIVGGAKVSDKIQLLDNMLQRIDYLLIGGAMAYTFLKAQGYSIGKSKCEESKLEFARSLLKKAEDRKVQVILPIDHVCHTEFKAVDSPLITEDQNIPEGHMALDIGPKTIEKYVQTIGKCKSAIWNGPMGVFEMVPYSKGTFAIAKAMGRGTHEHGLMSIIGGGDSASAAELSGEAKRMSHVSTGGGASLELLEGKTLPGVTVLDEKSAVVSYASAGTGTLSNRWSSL

For `CCC1(c2ccccc2)C(=O)NC(=O)N(C(=O)c2ccccc2)C1=O` (configuration not stated), the Potency entry in assay [1] is “inactive”.

For the compound `Cc1cc([C@@H]2CCCN2C)on1`, the Potency entry in assay [2], in assay [3], in assay [1], in assay [5] and in assay [6] was “inactive” in each case. Also, in assay [4], the outcome was inactive.

For the compound `C=CCC1(C(C)CCC)C(=O)N=C(S)NC1=O` (configuration not stated), the Potency result in assay [1] is “inactive”.

Consider `C=CCN1CCc2cccc3c2[C@H]1Cc1ccc(O)c(O)c1-3`, for which the Potency result in assay [2], in assay [7] and in assay [1] was “inactive” throughout.

In the case of `S=C(S)N1CCNCC1`, the Potency entry in assay [1] was “inactive”.

Consider `CCC1C(C)=NN=C(c2ccc(OC)c(OC)c2)c2cc(OC)c(OC)cc21` (configuration not stated), for which the Potency result in assay [1] is “inactive”.

With `c1csc(C2(N3CCCCC3)CCCCC2)c1`, in assay [1], the Potency entry is “inactive”.

In the case of `CCC1(C)CC(=O)NC(=O)C1`, in assay [1], the Potency result is “inactive”.

Turning to `CNc1ccc2oc(C[C@H]3O[C@@]4(CC[C@H]3C)O[C@H]([C@H](C)C(=O)c3ccc[nH]3)[C@H](C)C[C@H]4C)nc2c1C(=O)O`, the Potency result in assay [2], in assay [3] and in assay [1] was “inactive” throughout. In addition, the Potency in assay [6] is 3.16 µM (active).

Regarding `O[C@H]1[C@H]2[C@H](O)CCCN2C[C@H]1O`, in assay [1], the Potency result is “inactive”.

Consider `O=c1c2ccccc2[se]n1-c1ccccc1`, for which the Potency entry in assay [2], in assay [1] and in assay [6] was “inactive” each time. Also, in assay [3], the Potency was 7.57 µM (active). Besides, the result in assay [4] was inactive.

On to `N#CCCN`, for which the Potency entry in assay [2], in assay [3], in assay [1], in assay [5] and in assay [6] was “inactive” in each case.

For the compound `FC(F)OC(F)(F)C(F)Cl` (configuration not stated), the Potency entry in assay [1] is “inactive”.

Consider `COc1ccc2c(c1)/C(=C/c1cnc[nH]1)C(=O)N2`, for which the Potency result in assay [2], in assay [7] and in assay [1] was “inactive” each time. Besides, the compound was called inactive in assay [4]. For the same compound, the Potency in assay [6] is 2.82 µM (active).

For `O=[N+]([O-])c1cc(I)c(O)c(I)c1`, in assay [1], the Potency entry was “inactive”.

As to `N#C/C(=C/c1ccc(O)c(O)c1)C(N)=S`, the Potency result in assay [2], in assay [3], in assay [1] and in assay [6] was “inactive” throughout.

On to `O=C(OCCN1CCCCC1)C(O)(c1ccccc1)c1ccccc1`, for which, in assay [1], the Potency result was “inactive”.
